Laboratory results from ChEMBL document CHEMBL3988442, “University of Dundee, Small-Polar-MMV Screening Library” (2021).
Hit rate of the full screen: of about 85,000 compounds, about 440 (0.52%) showed an effect of 50% or more. This excerpt belongs to a sample that is enriched for strong results.

Assay: In vitro enzyme assay to detect hydrolysis of chlorophenol red-beta-D-[…] directly proportional to the number of Toxoplasma stably expressing beta-galactosidase
Format: functional, organism-based, Toxoplasma gondii
Set-up: scale not given: in the data most compounds retested in dose-response had high values

| SMILES | Percent Effect (50 µM) | Percent Effect (10 µM) |
| --- | --- | --- |
| CN(CCC(N)=O)Cc1ccc(Cl)s1 | -3.537% | – |
| NCCS(=O)(=O)NCc1ccccc1 | -6.39% | – |
| CC(N)(CO)c1ccc(Br)cc1 (stereo unspecified) | 5.046% | – |
| CC(C)[C@@H]1CN(C(=O)c2ccc(O)cn2)C[C@H]1N(C)C | -13.98% | – |
| CC(C)C1=NOC2(CCN(Cc3c[nH]c4ccccc34)CC2)C1 | – | 33.52% |
| CCOC(=O)C1(Cc2ccccc2-c2ccccc2OC)CCNCC1.Cl | – | 44.64% |
| CC(C)CCC(=O)N1CCNCC1 | -1.153% | – |
| CN1CCC(NC(=O)c2ccc3ncccc3c2)C1=O (stereo unspecified) | 1.515% | – |
| COCCOCCCNC(=O)c1cn2cc(C)nc2s1 | 5.507% | – |
| CC(=O)NCC(=O)N1CCN(c2ccncc2Cl)CC1 | -5.39% | – |
| CS(=O)(=O)NCC(=O)NCc1cnn2ccccc12 | -11.78% | – |
| NC1CCN(C(=O)C2(c3cccc(F)c3)CC2)CC1 | 89.65% | – |
| CC(=O)NCCCc1nc2ccccc2n1C | -0.2926% | – |
| CNC(=O)[C@@H]1CCCN1 | -5.087% | – |
| CCOCCCNc1nc2c(s1)c(C)nn2C | – | -0.8738% |
| CCc1nc2ccccc2c(=O)n1CC1(O)CCN(C(=O)COC)CC1.Cl | – | 54.94% |
| N#Cc1c(Cl)nsc1NCc1cccnc1OC1CCCC1 | – | 78.06% |
| Cc1nn(C)c(C)c1CNC(=O)c1cc(NC(=O)C2CC2)n(C)n1 | – | 56.77% |
| CC(C)c1nc(CN2CCCC3(CCNC3)C2)co1 (stereo unspecified) | -11.26% | – |
| CC(C)c1cc(=O)[nH]c(C(C)(C)N)n1.Cl | – | 21.75% |
| CCN1CC2(CC1=O)CN(Cc1ccsc1)CCN(C(=O)C(C)C)C2.O=C(O)C(F)(F)F (stereo unspecified) | – | -7.478% |
| CC1CCN(C(=O)CN2CC(c3nc(C4CC4)no3)C2)CC1.O=C(O)C(=O)O | – | -17.41% |
| CN(CCC#N)C(CCO)c1ccccc1 (stereo unspecified) | 25.8% | – |
| CCN1CCN(Cc2c(-c3ccco3)[nH]c3ncccc23)CC1 | – | -25.08% |
| COc1cccc2ccc(CN3CC[C@@H](O)C3)nc12 | 11.26% | – |
| Cc1nn(C)cc1-c1cc(C(F)(F)F)nc(NC2CCCCC2)n1 | – | 1.393% |

| SMILES | Percent Effect (50 µM) | Percent Effect (10 µM) |
| --- | --- | --- |
| Cn1cc(S(N)(=O)=O)c(C(F)(F)F)n1 | 17.97% | – |
| Cc1cc(CN(C)C(=O)C2CCCN2S(C)(=O)=O)no1 (stereo unspecified) | -2.48% | – |
| CC(=O)N1CCCCCC1C1CCNCC1 (stereo unspecified) | -20.88% | – |
| NC(=O)Cc1ccc(-c2ccc(C(N)=O)c(Cl)c2)cc1 | -4.393% | – |
| Cc1oc(-c2ccoc2)nc1CN1CCC[C@H]1CO | – | 75.83% |
| Cc1cc(C)n(CC(=O)NCCc2ccc[nH]2)n1 | -10.28% | – |
| Cc1ccc(C(CCNCCCN(C)C)C2CCOC(C)(C)C2)cc1.O=C(O)C(=O)O (stereo unspecified) | – | 86.28% |
| CC(C)(C)OC(=O)NCC1CC(N)C1 (stereo unspecified) | 6.843% | – |
| c1ccc(-c2noc(CN3CCOC(Cn4cccn4)C3)n2)nc1 (stereo unspecified) | – | 4.093% |
| CCNc1ncc2c(n1)CN(c1cccc(OC)c1)C2=O | – | 76.16% |
| Cc1cc(C)nc(NC(=O)C(C)C)n1 | 3.231% | – |
| CN(C)c1cc(CNC(=O)c2cnccn2)ccn1 | – | 21.24% |
| CN(C1CCCCC1)S(=O)(=O)NC1CCCCNC1=O (stereo unspecified) | -10.23% | – |
| Cl.NC1CCc2nc(-c3ccncc3)nc(Nc3cccc(F)c3)c2C1 (stereo unspecified) | – | 92.97% |
| CN(C)c1ncc2c(n1)CCCC2NC(=O)C1CC1 (stereo unspecified) | – | 7.926% |
| CCN(Cc1c(F)cccc1Cl)c1cc(C2CCNCC2)nc(C)n1 | – | 79.97% |
| O=C(NC1CN(c2ccc(C(F)(F)F)cn2)C1)C1CC1 | -14.77% | – |
| CCOc1c(OC)cc(CN)cc1OC | -2.331% | – |
| COCCC1(CN2CCCC(C(N)=O)C2)CCC1 (stereo unspecified) | -0.683% | – |
| CCc1ccccc1OCC(=O)N1CCOCC1c1ncon1 (stereo unspecified) | – | 7.498% |
| C[C@@H]1CN(C2CCN(c3ccccc3F)CC2)C[C@]1(C)O | – | 12.36% |
| COCc1ccc(C(=O)N2CCC(Oc3ccccc3)(C(=O)O)CC2)o1 | – | 0.5821% |
| CCn1c(SCC(N)=O)nnc1C(C)NC(=O)c1ccc(Cl)cc1 (stereo unspecified) | – | 74.14% |
| CCCS(=O)(=O)N1CCC(CC(=O)NC)CC1 | -1.732% | – |
| Cn1ccc(C(=O)N2CCOc3ccccc32)cc1=O | -11.87% | – |
| Clc1ccccc1C1(c2ccnc(C3CC3)n2)CCNCC1 | – | 61.01% |

| SMILES | Percent Effect (50 µM) | Percent Effect (10 µM) |
| --- | --- | --- |
| CN1CCCN(C(=O)c2ccc(C#N)cc2)CC1 | -7.834% | – |
| CCNc1ncc2c(n1)CN(c1ccc(C)c(C)c1)C2=O | – | 51.11% |
| N#CCC(=O)Nc1ccc(N2CCOCC2)cc1 | -1.188% | – |
| CC(C)(C)NCc1ccc(OCc2ccc3c(c2)OCCO3)cc1.Cl | – | -4.151% |
| CC(C)Cn1cc(NC(=O)N2CCCC2)cn1 | – | -15.58% |
| COc1c(C)cnc(CN(C)C2CCN(C3CCOCC3)CC2)c1C | – | 16.07% |
| CCCC(=O)N(C)C1CCN(C)CC1 | 4.372% | – |
| CCCOc1ccc2ccccc2c1CN1CC[C@@]2(O)CCNC[C@H]2C1 | – | 3.549% |
| COc1ccc(CNCCn2cccn2)cc1OC | -8.387% | – |
| Cc1cc(C)n(CC2CCCN2CCCS(C)(=O)=O)n1 (stereo unspecified) | – | 55.61% |
| COc1c(CNC2CCOc3c(Cl)cccc32)c(C(C)C)nn1C (stereo unspecified) | – | 50.26% |
| O=C(O)C(F)(F)F.O=C1COC2(CCN(S(=O)(=O)C3CC3)CC2)CN1c1cccnc1 | – | 59.25% |
| COCCNC(=O)c1cn(CC2CCCNC2)nn1 (stereo unspecified) | -4.648% | – |
| COc1ccc(NCC(=O)N2CCNC(=O)C2)c(C)c1 | 52.04% | – |
| OC1(c2ccccc2)CCCNCC1 (stereo unspecified) | 3.493% | – |
| CN(C)S(=O)(=O)CCCN1CCC2(CCCNC2=O)C1 (stereo unspecified) | 25.69% | – |
| Nc1nccc(N2CCC(c3cc(Cc4ccccc4)n[nH]3)CC2)n1 | – | 46.75% |
| O=C1CNCN1Cc1ccccc1 | 2.533% | – |
| OC1(C2CCCCC2)CCNCC1 | 0.8115% | – |
| NC(=O)C(NC(=O)C1CC=CC1)c1ccc(F)cc1 (stereo unspecified) | -2.351% | – |
| NCCNc1ccc2ccccc2n1 | -5.159% | – |
| COc1ccc(NC(=O)CN)cc1Cl | 1.653% | – |
| O=C(NCC(O)C1CCCCC1)[C@@H](O)c1ccccc1 (stereo partly specified) | -2.815% | – |
| O=C1CC(C(=O)N2CCOC3(CCCC3)C2)CCN1 (stereo unspecified) | -8.974% | – |
| COc1ccc(F)cc1C(=O)N1CCC(CN)CC1 | -0.7009% | – |
| COc1cccc2c1N(CC(=O)N1CCC1)CCC2 | -0.7135% | – |

| SMILES | Percent Effect (50 µM) | Percent Effect (10 µM) |
| --- | --- | --- |
| O=S(=O)(c1ccc2c(c1)CCCN2)N1CCCC1 | 5.041% | – |
| CCC(OC)C(=O)N1CC(Oc2ccccc2F)C1 (stereo unspecified) | -7.864% | – |
| COc1ccc2[nH]cc(-c3ccnc(NC4CCCC4)n3)c2c1 | – | 56.3% |
| C1CC(COCCc2noc(C3CNC3)n2)CCO1 | 31.48% | – |
| Cc1cnccc1NCCNC(=O)[C@H]1CCC[C@H](O)C1 | -11.82% | – |
| COC(=O)c1ccc(NC(C)=O)cc1 | 6.6% | – |
| CC1CCN(CC(N)=O)CC1 | -12.83% | – |
| O=C(O)C(F)(F)F.O=C1COC2(CCN(Cc3nccs3)CC2)CN1c1ccccc1 | – | -19.73% |
| CN(Cc1ccccn1)Cc1csnn1 | 13.21% | – |
| O=C(CN1CCCC(c2ccn[nH]2)C1)Nc1nc2c(s1)CCC2 (stereo unspecified) | – | 42.36% |
| COCCn1cncc1CN1CCCC(C)(c2ccccc2)C1 (stereo unspecified) | – | 0.6483% |
| CCN(C1CC1)S(=O)(=O)c1ccc(OC)c(C(N)=O)c1 | -4.702% | – |
| O=C1CN(CC(=O)Nc2c(Cl)cccc2Cl)CCN1 | 55.2% | – |
| CCCc1nc(NCCCOCC)c2c(n1)c(C)nn2CC | – | 72.53% |
| CCC(=O)NC(C)(C#N)C(C)C (stereo unspecified) | 2.056% | – |
| Cc1nc(CC(=O)NCCN2CCNC2=O)c(C)s1 | -2.42% | – |
| Cc1ccc(CN2Cc3nnn(C)c3C(COCC3CC3)C2)s1.O=C(O)C(F)(F)F (stereo unspecified) | – | -9.58% |
| Cc1cc(Br)oc1C(=O)NCCOC(N)=O | -2.351% | – |
| CC1CCC(N(C)C(=O)Cn2cccn2)CC1 (stereo unspecified) | -1.84% | – |
| CC(C)n1cnnc1CN1CCN(c2nc[nH]n2)CC1 | 14.64% | – |
| CNC(=O)CN1CCC(NC(=O)c2cccs2)CC1 | -6.649% | – |
| CN(CCC#N)CC1CCN(CCO)CC1 | -6.076% | – |
| CC(=O)N[C@H]1CCO[C@@H](c2cccc(NC(=O)c3cccc(F)c3)c2)C1 | – | 20.53% |
| Cn1cc(N2CC3(COCCN(Cc4nccs4)C3)OCC2=O)cn1.O=C(O)C(F)(F)F (stereo unspecified) | – | 3.864% |
| CC(=O)c1cccc(OCC(=O)Nc2cc(C)on2)c1 | 98.67% | – |
| CCn1c(NCc2ccco2)nc2c(C)nn(C)c2c1=O | – | 8.368% |

| SMILES | Percent Effect (50 µM) | Percent Effect (10 µM) |
| --- | --- | --- |
| OCC1(Cc2ccccc2F)CCCNC1 (stereo unspecified) | 2.008% | – |
| CC(C)CNc1nc(C(=O)/N=c2\[nH]nc(C(C)(C)C)s2)cs1 | – | 0.3064% |
| CC(Cc1ccco1)NS(=O)(=O)N1CCCCC1 (stereo unspecified) | – | 0.1189% |
| c1csc(-c2noc(C3CCCOC3)n2)c1 (stereo unspecified) | – | -3.059% |
| Cc1cc(C)n(CC2CCCN2CCCS(N)(=O)=O)n1 (stereo unspecified) | – | -7.895% |
| C[C@H](N)c1ccc(F)cc1OC(F)F | 1.744% | – |
| CC(C)(CNC(=O)c1c[nH]nn1)c1cccc(F)c1 | -9.623% | – |
| Cc1cc(C)nc(NC(=O)c2ccncc2)c1 | 31.27% | – |
| Cc1noc(C)c1COC1CCNC1 (stereo unspecified) | 7.368% | – |
| CC(=O)Nc1cc(C2CC2)nn1-c1nc(C)c(C)c(=O)[nH]1 | – | -13.24% |
| Cn1cc(CN2CCn3cc(Cn4cccn4)nc3C2)cn1.O=C(O)C(F)(F)F | – | 96.45% |
| CCN1CN=C(NS(=O)(=O)c2ccc(C)cc2)NC1 | -65% | – |
| CS(=O)(=O)C1CCCCN(C(=O)CC2CCSCC2)C1 (stereo unspecified) | -13.3% | – |
| CC(c1ccccc1)n1c(SCC(=O)O)nnc1-c1ccccc1Cl (stereo unspecified) | – | -2.501% |
| CCCn1ncc(-c2ccnc(NC3CCSC3)n2)c1C (stereo unspecified) | – | 16.2% |
| COCCN(CCOC)CC(=O)N(C)C | 56.58% | – |
| Cc1nn(C)c2c(=O)n(CC(=O)Nc3cc(Cl)cc(Cl)c3)nnc12 | – | -3.347% |
| C[C@@H](CO)NC(=O)NCC1CCN(CC(F)(F)F)CC1 | -3.478% | – |
| CCc1cccc(NC(=O)C2CCCN(C(C)=O)C2)c1 (stereo unspecified) | 4.153% | – |
| Cc1nc([C@H]2CCCN2)cs1 | 52.58% | – |
| CC(C)n1cc(S(=O)(=O)N2CCSCC2)cn1 | – | 32.53% |
| COc1ccc(C(=O)CNC(=O)c2nc(Cl)sc2C(C)C)cc1 | – | 18.25% |
